# Test results reported in PubChem BioAssay (Tox21).
# Records with an inconclusive call do not appear. Active and inactive are the calls of the source. The call rests on the fitted dose curve; in most records, active means well fitted curve in the direction sought with a large enough effect in the repeat runs; inconclusive means weak or mixed curves; inactive means no such curve, though single readings can be large; an effect the other way counts as inactive or inconclusive.
# Experiments:
# [1] = target: Cytochrome P450 2C19 (Homo sapiens) (UniProt P33261); assay: Cytochrome P450 Family 2 Subfamily C Member 19 (CYP2C19) small molecule antagonists: luciferase reporter qHTS assay (AID 1671197); further: potency means the concentration at half of the fitted maximal effect; nearly all actives have a fitted effect of over 65% in size
# Summary of the method: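 Compounds were tested on CYP2C19 activity via proluciferin conversion to luciferin. The 37C, 1 h reaction followed NADPH addition; detection reagent stopped it.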
# [2] = target: Cytochrome P450 2C9 (Homo sapiens) (UniProt P11712); assay: Cytochrome P450 Family 2 Subfamily C Member 9 (CYP2C9) small molecule antagonists: luciferase reporter qHTS assay (AID 1671198); further: nearly all actives have a fitted effect of over 50% in size; further: potency means the concentration at half of the fitted maximal effect
# Summary of the method: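 Enzyme-substrate mix preincubated with compound 10 min at room temperature; reaction started with NADPH regeneration solution, 1 h 37C. Luminescent luciferin product read after 20 min detection reagent.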
# [3] = target: Cytochrome P450 1A2 (Homo sapiens) (UniProt P05177); assay: Cytochrome P450 Family 1 Subfamily A Member 2 (CYP1A2) small molecule antagonists: luciferase reporter qHTS assay (AID 1671199); further: nearly all actives have a fitted effect of over 50% in size; further: potency means the concentration at half of the fitted maximal effect
# Summary of the method: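 Luminescence from luciferin formed by CYP1A2 from a proluciferin substrate, read 20 min after detection reagent. Compound was pre-incubated 10 min with enzyme-substrate, and reaction started with NADPH regeneration solution for 1 h at room temperature; furafylline control.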
# [4] = target: Voltage-gated inwardly rectifying potassium channel KCNH2 (Homo sapiens) (UniProt Q12809); assay: Human Ether-a-go-go-Related Gene (hERG) channel small molecule antagonists: fluorescence cell-based qHTS assay (AID 1671200); further: nearly all actives have a fitted effect of over 50% in size; further: potency means the concentration at half of the fitted maximal effect
# Summary of the method: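 In this thallium-flux screen, overnight-cultured U2OS cells bearing the channel are dye-loaded in darkness for an hour, rested 10 min at room temperature, and then monitored kinetically at 480/540 nm for two minutes post-stimulus.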
# [5] = target: Cytochrome P450 3A4 (Homo sapiens) (UniProt P08684); assay: Cytochrome P450 Family 3 Subfamily A Member 4 (CYP3A4) small molecule antagonists: luciferase reporter qHTS assay (AID 1671201); further: series mostly up to about 120 µM; nearly all actives have a fitted effect of over 50% in size
# Summary of the method: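 CYP3A4 activity was followed with a P450-Glo proluciferin substrate. Test compounds in DMSO were preincubated 10 min; NADPH regeneration then ran 1 h, and light output was read 20 min after detection reagent.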
# Voltage-gated inwardly rectifying potassium channel KCNH2 (Homo sapiens), sequence (Q12809 whole entry, looked up): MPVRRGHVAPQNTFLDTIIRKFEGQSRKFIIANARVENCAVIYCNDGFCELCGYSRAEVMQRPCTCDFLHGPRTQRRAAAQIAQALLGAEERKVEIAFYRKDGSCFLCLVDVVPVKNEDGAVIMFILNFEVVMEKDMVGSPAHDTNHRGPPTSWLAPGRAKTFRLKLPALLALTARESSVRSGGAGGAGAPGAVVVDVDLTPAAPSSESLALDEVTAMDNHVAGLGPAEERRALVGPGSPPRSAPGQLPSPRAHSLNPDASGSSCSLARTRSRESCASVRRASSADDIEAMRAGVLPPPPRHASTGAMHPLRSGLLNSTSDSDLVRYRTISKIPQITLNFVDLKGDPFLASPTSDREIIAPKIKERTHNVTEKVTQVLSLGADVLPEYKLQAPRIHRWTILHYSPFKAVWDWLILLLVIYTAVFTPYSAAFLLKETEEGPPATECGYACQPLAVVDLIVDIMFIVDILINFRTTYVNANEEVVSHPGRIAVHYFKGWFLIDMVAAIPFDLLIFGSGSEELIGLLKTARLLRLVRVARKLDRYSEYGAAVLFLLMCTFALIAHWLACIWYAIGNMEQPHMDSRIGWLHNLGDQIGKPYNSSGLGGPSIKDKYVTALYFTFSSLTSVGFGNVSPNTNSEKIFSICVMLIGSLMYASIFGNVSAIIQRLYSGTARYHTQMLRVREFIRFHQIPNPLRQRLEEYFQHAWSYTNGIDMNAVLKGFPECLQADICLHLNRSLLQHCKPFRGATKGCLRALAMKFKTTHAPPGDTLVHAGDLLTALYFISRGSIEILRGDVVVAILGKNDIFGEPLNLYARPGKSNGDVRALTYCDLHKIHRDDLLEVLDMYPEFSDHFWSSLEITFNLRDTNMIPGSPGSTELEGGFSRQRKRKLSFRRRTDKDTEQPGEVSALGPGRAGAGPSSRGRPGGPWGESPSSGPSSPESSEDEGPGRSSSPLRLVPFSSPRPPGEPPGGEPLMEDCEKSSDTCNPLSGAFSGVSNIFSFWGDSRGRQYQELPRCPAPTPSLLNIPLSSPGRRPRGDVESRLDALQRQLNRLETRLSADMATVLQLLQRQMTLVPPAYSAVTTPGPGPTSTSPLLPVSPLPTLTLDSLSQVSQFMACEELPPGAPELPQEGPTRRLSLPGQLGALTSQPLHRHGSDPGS
# Cytochrome P450 1A2 (Homo sapiens), sequence (P05177 whole entry, looked up): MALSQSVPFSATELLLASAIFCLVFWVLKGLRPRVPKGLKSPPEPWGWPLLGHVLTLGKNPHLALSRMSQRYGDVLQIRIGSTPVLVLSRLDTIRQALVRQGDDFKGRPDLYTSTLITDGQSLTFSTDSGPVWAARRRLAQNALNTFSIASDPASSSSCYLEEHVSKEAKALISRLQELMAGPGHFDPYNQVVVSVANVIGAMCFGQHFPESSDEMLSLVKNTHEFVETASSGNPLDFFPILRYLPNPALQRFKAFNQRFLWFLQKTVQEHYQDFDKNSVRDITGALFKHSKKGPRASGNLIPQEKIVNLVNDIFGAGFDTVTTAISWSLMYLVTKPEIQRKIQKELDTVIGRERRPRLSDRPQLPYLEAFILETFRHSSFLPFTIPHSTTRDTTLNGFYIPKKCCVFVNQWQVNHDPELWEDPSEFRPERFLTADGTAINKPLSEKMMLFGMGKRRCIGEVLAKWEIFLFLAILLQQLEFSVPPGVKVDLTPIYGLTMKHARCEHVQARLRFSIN
# Cytochrome P450 2C19 (Homo sapiens), sequence (P33261 whole entry, looked up): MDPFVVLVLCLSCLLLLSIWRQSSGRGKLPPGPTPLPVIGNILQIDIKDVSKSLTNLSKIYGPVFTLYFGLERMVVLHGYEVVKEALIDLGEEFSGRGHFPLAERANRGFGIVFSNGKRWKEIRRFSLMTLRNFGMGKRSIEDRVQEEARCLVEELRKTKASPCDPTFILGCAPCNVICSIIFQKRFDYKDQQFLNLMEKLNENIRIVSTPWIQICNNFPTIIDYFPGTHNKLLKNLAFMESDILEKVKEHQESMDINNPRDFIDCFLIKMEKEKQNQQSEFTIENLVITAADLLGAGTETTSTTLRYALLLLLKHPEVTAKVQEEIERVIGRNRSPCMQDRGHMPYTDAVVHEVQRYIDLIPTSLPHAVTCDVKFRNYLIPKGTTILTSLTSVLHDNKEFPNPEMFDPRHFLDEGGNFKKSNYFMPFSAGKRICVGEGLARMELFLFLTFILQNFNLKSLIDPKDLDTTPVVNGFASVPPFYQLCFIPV
# Cytochrome P450 2C9 (Homo sapiens), sequence (P11712 whole entry, looked up): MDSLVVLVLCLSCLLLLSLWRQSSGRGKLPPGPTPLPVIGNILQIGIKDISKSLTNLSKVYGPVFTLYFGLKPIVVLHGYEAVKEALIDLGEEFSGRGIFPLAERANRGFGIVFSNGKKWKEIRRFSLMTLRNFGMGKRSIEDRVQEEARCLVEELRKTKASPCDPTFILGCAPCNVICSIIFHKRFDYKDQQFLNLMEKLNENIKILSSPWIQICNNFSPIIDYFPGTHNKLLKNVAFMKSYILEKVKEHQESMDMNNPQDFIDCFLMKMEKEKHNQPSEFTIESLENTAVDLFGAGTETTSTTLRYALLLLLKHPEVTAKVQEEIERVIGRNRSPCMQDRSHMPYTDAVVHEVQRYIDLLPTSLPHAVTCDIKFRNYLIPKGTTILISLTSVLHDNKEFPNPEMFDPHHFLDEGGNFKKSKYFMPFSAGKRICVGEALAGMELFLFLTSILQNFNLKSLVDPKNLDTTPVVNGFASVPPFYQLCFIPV
# Cytochrome P450 3A4 (Homo sapiens), sequence (P08684 whole entry, looked up): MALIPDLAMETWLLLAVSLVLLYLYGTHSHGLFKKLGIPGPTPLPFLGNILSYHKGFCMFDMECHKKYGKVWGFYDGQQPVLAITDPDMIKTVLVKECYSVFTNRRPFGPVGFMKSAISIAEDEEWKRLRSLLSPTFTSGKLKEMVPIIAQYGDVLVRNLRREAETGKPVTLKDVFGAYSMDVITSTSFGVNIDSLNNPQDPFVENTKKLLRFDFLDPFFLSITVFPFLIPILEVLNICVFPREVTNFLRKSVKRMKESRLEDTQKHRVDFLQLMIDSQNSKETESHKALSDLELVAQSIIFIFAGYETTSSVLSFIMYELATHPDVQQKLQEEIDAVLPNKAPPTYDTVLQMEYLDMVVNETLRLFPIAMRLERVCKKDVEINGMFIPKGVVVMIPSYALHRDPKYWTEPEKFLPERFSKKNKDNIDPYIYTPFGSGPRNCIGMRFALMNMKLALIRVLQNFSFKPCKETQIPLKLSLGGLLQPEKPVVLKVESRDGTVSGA
SMILES,Potency [1],Potency [2],Potency [3],Potency [4],Potency [5]
CC(=O)Oc1cc2c(s1)CCN(C(C(=O)C1CC1)c1ccccc1F)C2 (stereo unspecified),6.92 µM (active),13.8 µM (active),inactive,–,–
CCO[C@@H]1O[C@H](C(COCc2ccccc2)OCc2ccccc2)[C@H](OCc2ccccc2)[C@H]1O (stereo partly specified),4.9 µM (active),8.71 µM (active),inactive,inactive,–
CCCCN(CCCC)CC(O)c1cc(Cl)cc2c1-c1ccc(Cl)cc1/C2=C/c1ccc(Cl)cc1 (stereo unspecified),17.4 µM (active),17.4 µM (active),16.2 µM (active),2.68 µM (active),–
CNC(=O)c1ccccc1Sc1ccc2c(/C=C/c3ccccn3)n[nH]c2c1,17.4 µM (active),6.92 µM (active),2.75 µM (active),inactive,–
CCCCNS(=O)(=O)c1ccc(C)cc1,5.64 µM (active),22.4 µM (active),31.7 µM (active),inactive,–
OCC(F)(F)F,74.8 µM (active),inactive,inactive,inactive,inactive
O=C(O)c1cc(O)c2ccccc2c1O,7.1 µM (active),15.9 µM (active),5.64 µM (active),–,–
CN(C)Cc1cc(C(C)(C)C)c(O)c(C(C)(C)C)c1,10 µM (active),11.2 µM (active),–,–,–
CCCCC(CC)COC(=O)CCCCC(=O)OCc1ccccc1 (stereo unspecified),35.6 µM (active),15.9 µM (active),56.4 µM (active),inactive,–
CCOC(=O)Cn1cccc1-c1nc(-c2ccc(OC)cc2)c(-c2ccc(OC)cc2)s1,3.89 µM (active),3.89 µM (active),inactive,inactive,–
C#C[C@]1(OC(C)=O)CC[C@H]2[C@@H]3CCC4=C/C(=N/O)CC[C@@H]4[C@H]3CC[C@@]21CC,4.36 µM (active),11 µM (active),inactive,inactive,–
